Where “and” joins values, the source holds several entries; their conditions need not be identical. Equal values may be shown once. Inconclusive results are not listed. Where a call stands in place of a potency, no number is given. Calls of active or inactive are those of the source. Calls follow the shape of the dose curve; as a rule, active = well fitted cell-killing curve with a large enough effect in the repeat runs; inconclusive = weak or mixed curves, or effect the other way; inactive = flat fitted curve, though single readings scatter.
assay: qHTS assay to identify small molecule antagonists of the androgen receptor (AR) signaling pathway using the MDA cell line - cell viability counter screen (AID 743041; also: nearly all actives have a fitted effect of over 45% in size); conditions: MDA-kb2 viability, CellTiter-Fluor, 16 h, cells co-treated with R1881 androgen agonist; series mostly up to 70.3 µM
Description: National Center for Advancing Translational Sciences [NCATS]
NIH Chemical Genomics Center [NCGC]
U.S. Environmental Protection Agency [EPA]
National Institutes of Environmental Health Sciences [NIEHS]
National Toxicology Program [NTP]
U.S. Food and Drug Administration [FDA]
Androgen receptor (AR), a nuclear hormone receptor, plays a critical role in AR-dependent prostate cancer and other androgen related diseases. Endocrine disrupting chemicals (EDCs) and their interactions with steroid hormone receptors like AR may cause disruption of normal endocrine function as well as interfere with metabolic homeostasis, reproduction, developmental and behavioral functions. To identify the compounds that inhibit AR signaling, MDA-kb2 AR-luc cell line (from ATCC, deposited by Wilson et al.) was used to screen the Tox21 10K compound library. MDA-kb2 AR-luc cell line is human breast carcinoma cell line that was stably transfected with a luciferase reporter gene under control of the MMTV promoter containing response elements for both androgen receptor (AR) and glucocorticoid receptor (GR). The cytotoxicity of the Tox21 compound library against the MDA-kb2 AR-luc cell line was tested in parallel by measuring the cell viability using CellTiter-Fluor assay (Promega, Madison, WI) in the same wells.
Tox21 Assay Protocol Summary:
MDA-kb2 AR-luc cells were dispensed at 3,000 cells/4 uL/well of culture medium into white wall/solid-bottom 1536-well plates using a Multidrop Combi (ThermoFisher Scientific, Waltham, MA) dispenser. After the assay plates were incubated at a 37C and 0% CO2 for 5 hr, 23 nL of compounds dissolved in DMSO, positive controls or DMSO only was transferred to the assay plate by a Pintool station (Kalypsys, San Diego, CA), followed by addition of 1 uL of agonist (R1881) in culture medium using a Bioraptr Flying Reagent Dispenser (FRD) workstation (Beckman Coulter, Indianapolis, IN, USA). The plates were incubated at a 37C and 0% CO2 for 16 h. After 15.5 h incubation, 1uL of CellTiter-Fluor reagent (Promega) was added using a Bioraptr FRD to each plate for measuring cytotoxicity. The fluorescence intensity was quantified on a ViewLux plate reader (PerkinElmer, Shelton, CT) following 30 min incubation at 37C and 0% CO2.
Potency is read from the fitted curve at half-maximal effect.

Row | Structure (SMILES) | Potency
1 | C=CC(=O)OCCCCCCOC(=O)C=C | inactive
2 | CCOC(=O)C(C)C(C)=O (stereo not given) | inactive
3 | CCN(CC)C(=S)SSC(=S)N(CC)CC | 376 nM (active) and 243 nM (active) and 222 nM (active)
4 | CCCOC(=O)c1cc(O)c(O)c(O)c1 | inactive
5 | CCCCCCCCCCCCc1ccccc1O | inactive
6 | CN(C)c1ccc2nc3ccc(=[N+](C)C)cc-3sc2c1 | 5.96 µM (active) and 11.7 µM (active) and 17.2 µM (active)
7 | Cc1occc(=O)c1OC(=O)C(C)C | inactive
8 | Oc1ccc(Cl)cc1Cc1cc(Cl)ccc1O | inactive
9 | COC(=O)c1cccc(C(=O)OC)c1 | inactive
10 | CCc1cc(C(C)(C)C)c(O)c(C(C)(C)C)c1 | inactive
11 | O=C1CC2(CCCC2)CC(=O)N1CCCCN1CCN(c2ncccn2)CC1 | inactive
12 | CCC(C)(Oc1ccc(C2(c3ccc(OC(C)(CC)C(=O)O)cc3)CCCCC2)cc1)C(=O)O (stereo not given) | inactive
13 | CCC[C@H](N[C@@H](C)C(=O)N1[C@H](C(=O)O)C[C@@H]2CCCC[C@@H]21)C(=O)OCC | inactive
14 | NC(N)=Nc1nc(CSCC/C(N)=N/S(N)(=O)=O)cs1 | inactive
15 | CCOc1ccc2c(c1)C(C)=CC(C)(C)N2 | inactive
16 | CC1COc2c(N3CCN(C)CC3)c(F)cc3c(=O)c(C(=O)O)cn1c23 (stereo not given) | inactive
17 | O=C(O[C@@H]1Cc2c(O)cc(O)cc2O[C@@H]1c1cc(O)c(O)c(O)c1)c1cc(O)c(O)c(O)c1 | inactive
18 | CC1=C(C=O)C(C)(C)CC=C1 | inactive
19 | Cc1cc(OCCOCC[N+](C)(C)Cc2ccccc2)ccc1C(C)(C)CC(C)(C)C | 24.2 µM (active)
20 | Cc1cccc(O)c1C | inactive

Row | Structure (SMILES) | Potency
21 | NC(Cc1ccc(Cl)cc1)C(=O)O (stereo not given) | inactive
22 | Cc1cccc([N+](=O)[O-])c1C(=O)O | inactive
23 | OCCOCCN1CCN(C(c2ccccc2)c2ccc(Cl)cc2)CC1 (stereo not given) | inactive
24 | Cc1ccc(S(=O)(=O)Oc2ccc(N=Nc3ccc(-c4ccc(N=Nc5c(O)ccc6cc(S(=O)(=O)O)cc(S(=O)(=O)O)c56)c(C)c4)cc3C)cc2)cc1 | 54.7 µM (active) and 35.5 µM (active)
25 | CCCCC(CC)COC(=O)CC(C(=O)OCC(CC)CCCC)S(=O)(=O)O (stereo not given) | inactive
26 | CC(C)(c1ccccc1)c1ccc(Nc2ccc(C(C)(C)c3ccccc3)cc2)cc1 | inactive
27 | CC(C)(C)c1ccccc1 | inactive
28 | CCN1CCCC1CNC(=O)c1cc(S(=O)(=O)CC)c(N)cc1OC (stereo not given) | inactive
29 | COc1cc(C(=S)N2CCOCC2)ccc1O | inactive
30 | CCC(CO)(CO)COCC(CC)(CO)CO | inactive
31 | CC(C)(O)CCC(C)(C)O | inactive
32 | O=C(O)CCc1ccccc1 | inactive
33 | Clc1ccc2c(c1)C(N1CCNCC1)=Nc1ccccc1O2 | inactive
34 | C=C(C)C1CC=C(C)C(OC(C)=O)C1 (stereo not given) | inactive
35 | CCC(C)(C)C(=O)O[C@H]1C[C@@H](C)C=C2C=C[C@H](C)[C@H](CC[C@@H]3C[C@@H](O)CC(=O)O3)[C@H]21 | inactive
36 | c1ccc2cc3c(ccc4ccccc43)cc2c1 | inactive
37 | CCCCCC(=O)O[C@]1(C(C)=O)CC[C@H]2[C@@H]3CCC4=CC(=O)CC[C@]4(C)[C@H]3CC[C@@]21C | inactive
38 | CCCCCCCCCCCCCCCCCl | inactive
39 | O=C1NCC2(CCN(CCc3ccccc3)CC2)O1 | inactive
40 | CCCC(=O)c1ccccc1 | inactive
